Among the data in the antibiotic and cytotoxicity screens of Wong et al. (2023) are cytotoxicity call values, retold here.

Hit rate of the full screen: of about 39,000 compounds, about 1,500 (3.8%) were called active. The full list was thinned out, with actives kept by preference.

The subject of this experiment is HSkMC (human skeletal muscle cells). Briefly: cytotoxicity call (relative viability < 0.9). As to conditions: 10 µM.
Turning to `O=C1O[C@@H](c2ccccc2)[C@@H](c2ccccc2)N2[C@@H](c3ccc(OCCO)cc3)[C@]3(C(=O)Nc4ccccc43)[C@@H](C(=O)N3CCCCCCC3)[C@H]12`, the cytotoxicity call is “inactive”. On to `O=C(N[C@H](c1ccc(F)cc1)c1ccc2ccccc2n1)C1CCN(Cc2ccc3ccccc3n2)CC1`, for which the cytotoxicity call is “inactive”. For `C[C@@H]1CN([C@@H](C)CO)C(=O)Cc2cc(NC(=O)CCCCCC(=O)Nc3ccccc3N)ccc2O[C@H]1CN(C)Cc1ccc(-c2ccccc2)cc1`, the cytotoxicity call is “inactive”. With `C[C@@H]1CN([C@H](C)CO)C(=O)c2cc(NC(=O)NC3CCCCC3)ccc2O[C@H]1CN(C)Cc1ccc(Oc2ccccc2)cc1`, the cytotoxicity call is “inactive”. In the case of `CC(=O)O[C@H]1C[C@@]2(C)[C@H]3CC=C4[C@@H](C[C@@H](O[C@H]5O[C@@H](CO)[C@@H](O)[C@@H](O)[C@@H]5O)[C@@H](O)C4(C)C)[C@@]3(C)CC[C@@]2(C)[C@@H]1C(C)(O)C(=O)CCC(C)(C)O` (stereo partly drawn), the cytotoxicity call was “inactive”. For `C[C@@H]1CCCCO[C@@H](CN(C)Cc2ccc(C(=O)Nc3ccccc3N)cc2)[C@@H](C)CN([C@H](C)CO)C(=O)c2cc(NC(=O)Nc3ccc4c(c3)OCO4)ccc2O1`, the cytotoxicity call is “inactive”.

With `C[C@@H]1CN([C@@H](C)CO)C(=O)c2cc(NS(=O)(=O)c3ccc(F)cc3)ccc2O[C@@H]1CN(C)Cc1ccc(Oc2ccccc2)cc1`, the cytotoxicity call was “active”. For the molecule `Cc1ccc(S(=O)(=O)Nc2ccc3c(c2)C(=O)N([C@@H](C)CO)C[C@@H](C)[C@H](CN(C)Cc2ccc(-c4ccccc4)cc2)O3)cc1`, the cytotoxicity call is “inactive”.

Consider `O=c1c(O)cc(C2Oc3cc(O)cc(O)c3CC2O)cc2c(C3Oc4cc(O)cc(O)c4CC3O)cc(O)c(O)c12` (stereo not drawn), for which the cytotoxicity call was “inactive”.

On to `C=CCn1c(=O)c2cnc(Nc3ccc(N4CCN(C)CC4)cc3)nc2n1-c1cccc(C(C)(C)O)n1`, for which the cytotoxicity call is “inactive”. For the molecule `COc1ccc(CN(C)C[C@@H]2Oc3ccc(NC(=O)Nc4ccc(C(F)(F)F)cc4)cc3C(=O)N([C@@H](C)CO)C[C@@H]2C)cc1`, the cytotoxicity call was “active”. Under `O=C(NC1(c2ccccc2)CC1)c1c(CN2CCC(N3CCCCC3)CC2)c(-c2cccc(C(F)(F)F)c2)nc2cc(Br)ccc12` stands “active”; under `C[C@@H]1CN([C@@H](C)CO)C(=O)c2cccc(NC(=O)Nc3cccc4ccccc34)c2O[C@H]1CN(C)S(=O)(=O)c1ccccc1`, “inactive”. As for `C[C@@H]1CN([C@@H](C)CO)C(=O)c2cc(NC(=O)Nc3ccc(C(F)(F)F)cc3)ccc2O[C@@H](C)CCCCO[C@@H]1CN(C)S(=O)(=O)c1cccs1`, the cytotoxicity call was “inactive”. With `Cc1noc(C)c1NC(=O)Nc1ccc2c(c1)C(=O)N([C@@H](C)CO)C[C@@H](C)[C@@H](CN(C)C(=O)C1CCCCC1)OCCCC[C@H](C)O2`, the cytotoxicity call was “inactive”. In the case of `C=CCC[C@@H](Cc1ccc(F)cc1)C(=O)OC[C@H](Cc1c[nH]c2ccccc12)NC(=O)[C@@H](CC=C)CC(=O)N[C@@H](CO)Cc1ccccc1`, the cytotoxicity call was “inactive”. Under `COc1ccc(CN(C)C[C@@H]2OCCCC[C@H](C)Oc3ccc(NC(=O)Nc4ccc(C(F)(F)F)cc4)cc3C(=O)N([C@H](C)CO)C[C@@H]2C)cc1` stands “active”. With `C[C@@H]1CCCCO[C@@H](CN(C)Cc2ccccc2)[C@@H](C)CN([C@H](C)CO)C(=O)c2cc(NC(=O)Nc3ccc(C(F)(F)F)cc3)ccc2O1`, the cytotoxicity call is “inactive”. On to `O=C(C[C@H]1C[C@H]2c3cc(NS(=O)(=O)c4ccc(F)cc4)ccc3O[C@H]2[C@@H](CO)O1)N1CCCCC1`, for which the cytotoxicity call was “inactive”.

`Nc1ncnc2c1ncn2C1OC(COP(=O)(O)OP(=O)([O-])OP(=O)([O-])O)C(O)C1O.[Na+].[Na+]` (stereo not drawn): the cytotoxicity call was “inactive”. On to `COc1ccc(S(=O)(=O)Nc2ccc3c(c2)C(=O)N([C@H](C)CO)C[C@H](C)[C@H](CN(C)Cc2ccc(Cl)c(Cl)c2)OCCCC[C@H](C)O3)cc1`, for which the cytotoxicity call was “active”. With `CNC(=O)c1cccc(S(N)(=O)=O)c1`, the cytotoxicity call was “inactive”. As to `C=C1C2CCC3(C)C(c4ccoc4)OC(=O)CC13OC1CC(=O)C(C)(C)C(C(O)C(=O)OC)C12C` (stereo not drawn), the cytotoxicity call was “inactive”. Regarding `CN1CCC(OC(c2ccccc2)c2ccccc2)CC1.Cl`, the cytotoxicity call was “inactive”. As for `C[C@H](CO)N1C[C@H](C)[C@@H](CN(C)C(=O)Nc2cccc3ccccc23)Oc2c(NC(=O)C3CCCCC3)cccc2C1=O`, the cytotoxicity call is “inactive”. On to `CC[C@@H](C)c1ccc(NC(=O)c2cc3ccccc3o2)cc1`, for which the cytotoxicity call was “inactive”.

On to `COc1ccc(S(=O)(=O)N(C)C[C@H]2OCCCC[C@@H](C)Oc3ccc(NC(=O)Nc4ccc(C(F)(F)F)cc4)cc3C(=O)N([C@@H](C)CO)C[C@H]2C)cc1`, for which the cytotoxicity call is “active”. In the case of `CO[C@H]1O[C@H](CO)[C@@H](OC(=O)Nc2cccc(F)c2)[C@H](OC(=O)Nc2ccccc2-c2ccccc2)[C@H]1OC(=O)Nc1ccccc1-c1ccccc1`, the cytotoxicity call was “active”. Under `COc1ccc(CN(C)C[C@H]2OCCCC[C@H](C)Oc3ccc(NC(=O)Nc4ccc(C(F)(F)F)cc4)cc3C(=O)N([C@@H](C)CO)C[C@H]2C)cc1` stands “active”; under `C[C@H]1CN([C@@H](C)CO)S(=O)(=O)c2ccc(C#Cc3ccncc3)cc2O[C@H]1CN(C)C(=O)Nc1ccc2c(c1)OCO2`, “inactive”. On to `Cc1ccc(S(=O)(=O)N(C)C[C@H]2Oc3ccc(NC(=O)Nc4ccc(C(F)(F)F)cc4)cc3CC(=O)N([C@H](C)CO)C[C@H]2C)cc1`, for which the cytotoxicity call is “active”. `C[C@@H]1CCCCO[C@H](CN(C)Cc2ccc(C(F)(F)F)cc2)[C@@H](C)CN([C@@H](C)CO)C(=O)c2cc(NC(=O)Nc3ccccc3)ccc2O1`: the cytotoxicity call was “inactive”.

Consider `C[C@@H]1CN([C@H](C)CO)S(=O)(=O)c2ccc(C#CC3CC3)cc2O[C@@H]1CN(C)Cc1ccc(F)cc1`, for which the cytotoxicity call is “inactive”. With `NC1CCN(C(=O)N2CCCC2)CC1`, the cytotoxicity call was “inactive”.

With `OCc1cccc(CO)n1`, the cytotoxicity call was “inactive”. On to `C[C@H](CO)N1C[C@H](C)[C@@H](CN(C)Cc2ccc(Oc3ccccc3)cc2)Oc2ccc(NC(=O)Nc3ccccc3)cc2C1=O`, for which the cytotoxicity call was “inactive”.

`C[C@H](CO)N1C[C@H](C)[C@@H](CN(C)CC2CC2)OCCCC[C@H](C)Oc2ccc(NC(=O)Nc3cccc4ccccc34)cc2C1=O`: the cytotoxicity call is “inactive”. For `S=C(c1cccs1)N1CCCC1`, the cytotoxicity call was “inactive”. As for `Cc1noc(C)c1NC(=O)Nc1ccc2c(c1)C(=O)N([C@H](C)CO)C[C@H](C)[C@H](CN(C)C(=O)Nc1cccc3ccccc13)OCCCC[C@H](C)O2`, the cytotoxicity call was “active”.

For the molecule `Cc1ccc(-c2ccc3c(c2)O[C@H](CN(C)C(=O)Nc2ccc(C(F)(F)F)cc2)[C@@H](C)CN([C@@H](C)CO)S3(=O)=O)cc1`, the cytotoxicity call is “active”. On to `Oc1c(Cl)cc(Cl)cc1Sc1cc(Cl)cc(Cl)c1O`, for which the cytotoxicity call is “active”.

Take `COc1cccc(NC(=O)C[C@@H]2CC[C@H]3[C@H](COc4ccc(NC(=O)C5CCOCC5)cc4C(=O)N3C)O2)c1`: the cytotoxicity call was “inactive”. Under `C[C@H]1CCCCO[C@@H](CN(C)Cc2ccc(C(F)(F)F)cc2)[C@@H](C)CN([C@@H](C)CO)C(=O)c2cc(NC(=O)Nc3ccc4c(c3)OCO4)ccc2O1` stands “inactive”; under `CC1(C)CN(C(=O)Cn2nccn2)C[C@]1(C)O`, “inactive”; under `C[C@H](CO)N1C[C@H](C)[C@H](CN(C)Cc2ccncc2)OCCCC[C@H](C)Oc2ccc(NC(=O)c3ccccc3)cc2C1=O`, “inactive”. As to `C[C@@H]1CCCCO[C@H](CN(C)C(=O)Nc2ccc3c(c2)OCO3)[C@H](C)CN([C@H](C)CO)C(=O)c2cc(NS(=O)(=O)c3cccs3)ccc2O1`, the cytotoxicity call was “inactive”.

With `C[C@H]1CN([C@@H](C)CO)C(=O)c2cccc(NC(=O)Nc3ccc(C(F)(F)F)cc3)c2O[C@@H]1CN(C)C(=O)Nc1ccc(F)cc1`, the cytotoxicity call is “inactive”. For `Cc1ccc(S(=O)(=O)N(C)C[C@@H]2Oc3ccc(NS(=O)(=O)c4cccs4)cc3CC(=O)N([C@@H](C)CO)C[C@H]2C)cc1`, the cytotoxicity call was “inactive”. Regarding `Cc1noc(C)c1S(=O)(=O)Nc1ccc2c(c1)CC(=O)N([C@H](C)CO)C[C@H](C)[C@@H](CN(C)S(=O)(=O)c1cn(C)cn1)O2`, the cytotoxicity call was “inactive”. For `C[C@@H]1CN([C@H](C)CO)C(=O)c2cc(NC(=O)NC3CCCCC3)ccc2O[C@H]1CN(C)C(=O)Nc1cccc2ccccc12`, the cytotoxicity call is “inactive”.

As for `CO[C@H]1/C=C\C=C(/C)C(=O)NC2=CC(=O)C=C(C2=O)[C@H](OC)[C@@H](C)C[C@H](OC)[C@H](O)[C@@H](C)/C=C(\C)[C@@H]1OC(N)=O`, the cytotoxicity call was “inactive”. The entry for `C[C@H](CO)N1C[C@H](C)[C@H](CN(C)C(=O)Nc2ccc(C(F)(F)F)cc2)OCCCC[C@H](C)Oc2ccc(NS(=O)(=O)c3ccccc3)cc2C1=O` is “inactive”. On to `O=C1CN(S(=O)(=O)Cc2ccccc2)C[C@H]2[C@@H](c3ccc(C#Cc4cccc(F)c4)cc3)[C@@H](CO)N12`, for which the cytotoxicity call is “inactive”. `C[C@@H]1CN([C@@H](C)CO)S(=O)(=O)c2ccc(C#Cc3ccccc3)cc2O[C@@H]1CN(C)C(=O)CN(C)C`: the cytotoxicity call was “inactive”. For the molecule `C[C@@H]1CN([C@H](C)CO)C(=O)Cc2cc(NC(=O)CCCCCC(=O)Nc3ccccc3N)ccc2O[C@@H]1CN(C)C(=O)Nc1ccc(F)cc1`, the cytotoxicity call is “inactive”.

On to `O=C(O)C1CCC1`, for which the cytotoxicity call is “inactive”.

On to `COc1ccc(CN(C)C[C@@H]2OCCCC[C@@H](C)Oc3ccc(NC(=O)Nc4ccc(C(F)(F)F)cc4)cc3C(=O)N([C@H](C)CO)C[C@H]2C)cc1`, for which the cytotoxicity call was “active”. Consider `CCCCCCCCCCCCC[N+](C)(C)Cc1ccccc1.O.[Cl-]`, for which the cytotoxicity call was “active”. Regarding `COc1cccc(S(=O)(=O)N(C)C[C@@H]2Oc3cc(Br)ccc3S(=O)(=O)N([C@@H](C)CO)C[C@@H]2C)c1`, the cytotoxicity call is “inactive”.

For `COc1cccc(S(=O)(=O)N(C)C[C@H]2Oc3ncc(-c4cccc(C(=O)N(C)C)c4)cc3C(=O)N([C@@H](C)CO)C[C@@H]2C)c1`, the cytotoxicity call was “inactive”. On to `C[C@H]1CN([C@@H](C)CO)C(=O)c2cccc(NC(=O)Nc3ccc(C(F)(F)F)cc3)c2O[C@H]1CN(C)Cc1ccc(C(F)(F)F)cc1`, for which the cytotoxicity call was “inactive”. Under `C[C@@H]1CN([C@H](C)CO)C(=O)c2cccc(NC(=O)Nc3ccccc3)c2O[C@@H]1CN(C)Cc1ccc(C(F)(F)F)cc1` stands “inactive”; under `COc1cccc(S(=O)(=O)N2C[C@H](O)COC[C@@H]3O[C@@H](CC(=O)NCCCN4CCOCC4)CC[C@H]32)c1`, “inactive”.
